# Several values for one entry are separate records, joined by “and”; a condition that tells them apart may be missing. Identical values can stand only once. Results filed as inconclusive are left out. Activity calls are given as the source filed them. Unless noted, no cut-off is given here; in the data, nearly all actives have AC50 up to about 26 µM.
# Key:
# [1] = viability loss in pontine glioma line – cell-based, SU-DIPG-XXV, MIPE5.0, CellTiter-Glo, qHTS, dose response (AID 1347065); conditions: CellTiter-Glo ATP luminescence;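 note: cells exposed to compound for 48 hours before ATP readout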
# [2] = growth inhibition of DIPG cells – cell-based, MIPE4.0 library, CellTiter-Glo luminescence, qHTS (AID 1347066; cut-off not given, nearly all actives have AC50 up to about 30 µM;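 note: cells exposed to compound for 48 hours before readout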); conditions: SU-DIPG-VI viability, CellTiter-Glo ATP luminescence
# [3] = JHH-DIPG-1 glioma cell viability, MIPE5.0 library, CellTiter-Glo luminescence, qHTS (AID 1347067); conditions: JHH-DIPG-1 glioma viability, CellTiter-Glo ATP luminescence;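 note: cells exposed to compound for 48 hours before readout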
# [4] = growth inhibition of DIPG cells – cell-based, MIPE5.0 library, qHTS (AID 1347068; cut-off not given, nearly all actives have IC50 up to about 30 µM;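 for IC50: cells exposed to compound for 48 hours before viability readout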); conditions: SU-DIPG-XXV viability
# [5] = viability loss with induced miR-34 in A549 – imaging, A549 dox-inducible miR-34, nuclei and caspase counts, primary screen (AID 1347080;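 active = compounds whose cell count with miR-34 switched on is under 0.7 times the count with it off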); conditions: A549 miR-34 inducible, Hoechst nuclei count, 48 h
# [6] = MELAS cybrid and Rieske KO viability enhancers – cell-based, MELAS cybrids, Rieske KO mouse fibroblasts, CellTiter-Glo, primary screen (AID 1508586;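 active = mean z-score across replicates of 1.96 or higher in either the MELAS or the Rieske mutant cell line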;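 note: z relative to plate mean and SD of compound and empty wells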); conditions: low glucose
# [7] = biological target: NAD(+) hydrolase SARM1 (Homo sapiens) (UniProt Q6SZW1); experiment: blocking NAD cleavage by SARM1 SAM-TIR – cell lysate, NAD-Glo luminescence (AID 1508614;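 active = compound whose remaining NAD level is above about 45 nM, limit read from the data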;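 note: higher remaining NAD means stronger inhibition of SARM1 NADase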); conditions: SAM-TIR HEK293T lysate NADase, at 1 µM, stronger effect = higher value
# [8] = biological target: Mitogen-activated protein kinase 7 (Homo sapiens) (UniProt Q13164); experiment: Gal4-ERK5 driven luciferase induction – cell-based, HTS, primary screen (AID 1508626;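 active = luciferase signal above three times the same-plate solvent-only control wells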;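 note: luciferase driven by Gal4-ERK5 fusion binding five Gal4 sites before minimal TATA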); conditions: HeLa Gal4-ERK5 transactivation, 18 h, at 5 µM, stronger effect = higher value
# [9] = compounds altering HSF1 focus formation in cells – imaging, Selleck Cancer Library (AID 1347162; in the data active = plate-normalised HSF1 focus index below about 0.46); conditions: human cells, HSF1 nuclear foci imaging, at 10 µM; SSMD: measured here: HSF1 foci SSMD mean; cell count: measured here: cell number; plate-normalised HSF1 focus index: stronger effect = lower value
# [10] = blockers of cellular phospholipid synthesis – cell-based, LOPAC library, screen 4, primary screen (AID 1347384; call rule not given here); conditions: animal cells, phospholipid biosynthesis inhibition screen; at 10 µM
# [11] = galactose survival enhancers in mitochondrial complex I cybrids – cell-based, galactose medium, ATP luminescence, primary screen (AID 1645843;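 active = z-score of at least 1.8 in each of two replicates, scored against plate mean and spread of sample wells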;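 note: positive z means more ATP and so rescue of galactose-driven cybrid death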); conditions: complex I mutant cybrid cells, 72 h, stronger effect = higher value
# [12] = stronger effect = lower value, cell number ratio, induced over uninduced
# [13] = measured here: relative caspase fold change +Dox/-Dox
# [14] = measured here: total cells with miR-34 induction, stronger effect = lower value
# [15] = measured here: total cells without miR-34 induction
# [16] = MELAS cybrid survival, CellTiter-Glo 48 h, stronger effect = higher value
# [17] = Rieske KO mouse fibroblast survival, CellTiter-Glo 72 h
# Sequence of Mitogen-activated protein kinase 7 (Homo sapiens) (Q13164 whole entry, looked up, the tested form may be a part): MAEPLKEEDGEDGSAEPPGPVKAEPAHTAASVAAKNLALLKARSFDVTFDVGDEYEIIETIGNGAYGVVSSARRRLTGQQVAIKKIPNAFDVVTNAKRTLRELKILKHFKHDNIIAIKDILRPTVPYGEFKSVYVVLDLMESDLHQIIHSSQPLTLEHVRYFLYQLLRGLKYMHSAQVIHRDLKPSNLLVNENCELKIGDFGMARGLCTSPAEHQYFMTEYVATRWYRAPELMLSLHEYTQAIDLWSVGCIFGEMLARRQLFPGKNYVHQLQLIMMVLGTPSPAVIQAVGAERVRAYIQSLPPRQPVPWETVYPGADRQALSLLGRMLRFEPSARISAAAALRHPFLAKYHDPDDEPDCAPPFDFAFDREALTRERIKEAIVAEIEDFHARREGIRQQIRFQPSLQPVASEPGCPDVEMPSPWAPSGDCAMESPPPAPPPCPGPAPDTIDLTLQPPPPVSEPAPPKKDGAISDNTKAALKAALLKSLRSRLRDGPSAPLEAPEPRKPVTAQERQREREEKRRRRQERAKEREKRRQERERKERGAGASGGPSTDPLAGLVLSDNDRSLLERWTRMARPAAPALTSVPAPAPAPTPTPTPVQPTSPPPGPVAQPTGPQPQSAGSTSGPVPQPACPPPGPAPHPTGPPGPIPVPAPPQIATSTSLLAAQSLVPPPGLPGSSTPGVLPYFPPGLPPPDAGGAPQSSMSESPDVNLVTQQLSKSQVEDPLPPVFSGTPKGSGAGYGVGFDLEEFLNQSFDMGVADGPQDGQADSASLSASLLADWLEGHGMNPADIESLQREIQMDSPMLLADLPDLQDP
# Sequence of NAD(+) hydrolase SARM1 (Homo sapiens) (Q6SZW1 whole entry, looked up, the tested form may be a part): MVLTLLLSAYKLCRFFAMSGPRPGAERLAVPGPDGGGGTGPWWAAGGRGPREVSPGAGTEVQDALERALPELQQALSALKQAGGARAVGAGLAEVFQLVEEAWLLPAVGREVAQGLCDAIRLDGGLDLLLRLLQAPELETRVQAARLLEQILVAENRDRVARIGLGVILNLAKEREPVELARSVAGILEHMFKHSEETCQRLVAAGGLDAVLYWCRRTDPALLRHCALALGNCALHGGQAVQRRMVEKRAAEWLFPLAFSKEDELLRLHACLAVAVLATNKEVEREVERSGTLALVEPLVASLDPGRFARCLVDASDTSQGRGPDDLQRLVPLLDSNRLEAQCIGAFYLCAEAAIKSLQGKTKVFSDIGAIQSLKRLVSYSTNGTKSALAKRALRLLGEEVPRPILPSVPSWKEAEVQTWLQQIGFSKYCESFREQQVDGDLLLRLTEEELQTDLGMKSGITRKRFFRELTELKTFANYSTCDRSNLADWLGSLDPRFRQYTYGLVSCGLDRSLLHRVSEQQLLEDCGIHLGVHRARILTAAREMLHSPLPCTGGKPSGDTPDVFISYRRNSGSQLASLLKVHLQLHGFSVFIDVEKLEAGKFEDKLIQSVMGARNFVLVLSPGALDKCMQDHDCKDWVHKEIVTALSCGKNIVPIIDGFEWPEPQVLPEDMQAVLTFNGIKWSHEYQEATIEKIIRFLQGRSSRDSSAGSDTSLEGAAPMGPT
smiles,measurement,setting,value
NCC1CCC(C(=O)O)CC1 (stereo not given),outcome,[1],inactive
same,outcome,[2],inactive
same,outcome,[3],inactive
same,outcome,[4],inactive
same,fold change,[5]; [12],0.928 (inactive) and 0.834 (inactive)
same,fold change,[5]; [13],1.25 and 2.45
same,cell count,[5]; [14],8960 and 11200
same,cell count,[5]; [15],9660 and 13500
same,z-score,[6]; [16],-0.244 (inactive)
same,z-score,[6]; [17],-0.313
same,remaining NAD,[7],10 nM (inactive)
same,luciferase signal,[8],44 AU (inactive)
CC(=O)[C@]1(O)Cc2c(O)c3c(c(O)c2[C@@H](O[C@H]2C[C@H](N)[C@H](O)[C@H](C)O2)C1)C(=O)c1ccccc1C3=O,AC50,[1],5.25 µM (active)
same,AC50,[2],13.2 µM (active)
same,AC50,[3],4.68 µM (active)
same,IC50,[4],23.5 µM (active)
same,fold change,[5]; [12],1.18 (inactive) and 1.09 (inactive)
same,fold change,[5]; [13],0.974 and 1.09
same,cell count,[5]; [14],743 and 2700
same,cell count,[5]; [15],630 and 2460
same,SSMD,[9],-18.6
same,cell count,[9],5180
same,plate-normalised HSF1 focus index,[9],0.0445 (active)
same,outcome,[10],inactive
same,z-score,[6]; [16],2.62 (active)
same,z-score,[6]; [17],-0.996
same,z-score,[11],-1.04 (inactive) and -2.14 (inactive)
CCC[C@H](N[C@@H](C)C(=O)N1[C@H](C(=O)O)C[C@@H]2CCCC[C@@H]21)C(=O)OCC,outcome,[1],inactive
same,outcome,[2],inactive
same,outcome,[3],inactive
same,outcome,[4],inactive
same,fold change,[5]; [12],0.917 (inactive) and 0.847 (inactive)
same,fold change,[5]; [13],0.846 and 3.59
same,cell count,[5]; [14],9000 and 11500
same,cell count,[5]; [15],9820 and 13600
same,z-score,[6]; [16],0.628 (inactive)
same,z-score,[6]; [17],-0.272
same,remaining NAD,[7],10 nM (inactive)
same,luciferase signal,[8],156 AU (inactive)
CCC1(C)CC(=O)NC1=O (stereo not given),outcome,[1],inactive
same,outcome,[2],inactive
same,outcome,[3],inactive
same,outcome,[4],inactive
same,fold change,[5]; [12],0.975 (inactive) and 0.962 (inactive) and 0.96 (inactive)
same,fold change,[5]; [13],1.24 and 1.03 and 2.35
same,cell count,[5]; [14],10300 and 8160 and 12600
same,cell count,[5]; [15],10600 and 8470 and 13100
same,outcome,[10],inactive
same,z-score,[6]; [16],-0.00472 (inactive)
same,z-score,[6]; [17],-0.121
same,remaining NAD,[7],10 nM (inactive)
same,luciferase signal,[8],64 AU (inactive)
same,z-score,[11],0.235 (inactive)
CC(=O)O[C@H]1C[C@@H]2CC[C@@H]3[C@H](CC[C@@]4(C)[C@H]3C[C@H]([N+]3(C)CCCCC3)[C@@H]4OC(C)=O)[C@@]2(C)C[C@@H]1N1CCCCC1,outcome,[1],inactive
same,outcome,[2],inactive
same,outcome,[3],inactive
same,outcome,[4],inactive
same,fold change,[5]; [12],0.831 (inactive)
same,fold change,[5]; [13],1.81
same,cell count,[5]; [14],8710
same,cell count,[5]; [15],10500
same,z-score,[6]; [16],0.144 (inactive) and 0.341 (inactive)
same,z-score,[6]; [17],-0.264 and -0.536
same,remaining NAD,[7],10 nM (inactive)
same,luciferase signal,[8],52 AU (inactive)
same,z-score,[11],0.335 (inactive)
CNC[C@H](O)c1cccc(O)c1,outcome,[1],inactive
same,outcome,[2],inactive
same,outcome,[3],inactive
same,outcome,[4],inactive
same,fold change,[5]; [12],0.733 (inactive) and 0.885 (inactive) and 0.869 (inactive)
same,fold change,[5]; [13],1.33 and 1.38 and 1.19
same,cell count,[5]; [14],6820 and 9660 and 11500
same,cell count,[5]; [15],9300 and 10900 and 13200
same,outcome,[10],inactive
same,z-score,[6]; [16],-0.327 (inactive)
same,z-score,[6]; [17],0.52
same,remaining NAD,[7],10 nM (inactive)
same,luciferase signal,[8],40 AU (inactive)
same,z-score,[11],0.64 (inactive)
NC(=O)c1ncn([C@@H]2O[C@H](CO)[C@@H](O)[C@H]2O)c1O,outcome,[1],inactive
same,outcome,[2],inactive
same,outcome,[3],inactive
same,outcome,[4],inactive
same,fold change,[5]; [12],1.09 (inactive)
same,fold change,[5]; [13],1.07
same,cell count,[5]; [14],10800
same,cell count,[5]; [15],9890
same,outcome,[10],inactive
same,z-score,[11],0.59 (inactive)

# Reference: PubChem BioAssay
